Experimental data: PubChem BioAssay (EPA / NIEHS)
Calls of active or inactive are those of the source. Rule for the calls: active = hit-call score of the fitted dose curve at least 0.9, where 1 is the maximum; inactive = score below 0.9.

Test: ATG_Oct_MLP_CIS: Attagene CIS-FACTORIAL HepG2 Assay for human Octamer-Binding Transcription Factor (Oct) (AID 2282993)
Conditions: HepG2 Attagene cis-factorial Oct reporter, mRNA; actives raise or lower the signal
Experimental: ATG_CIS is a cell-based, multiplexed-readout assay that uses HepG2, a human liver cell line, with measurements taken at 24 hours after chemical dosing in a 24-well plate.ATG_Oct_MLP_CIS is one of 52 assay component(s) measured or calculated from the ATG_CIS assay. It is designed to make measurements of mRNA induction, a form of inducible reporter, as detected with fluorescence intensity signals by Reverse transcription polymerase chain reaction (RT-PCR) and Capillary electrophoresis technology.Data from the assay component ATG_Oct_MLP_CIS was analyzed into 1 assay endpoint. This assay endpoint, ATG_Oct_MLP_CIS, was analyzed with bidirectional fitting relative to DMSO as the negative control and baseline of activity. Using a type of inducible reporter, measures of mRNA for gain or loss-of-signal activity can be used to understand the reporter gene at the transcription factor-level as they relate to the gene POU2F1. Furthermore, this assay endpoint can be referred to as a primary readout, because this assay has produced multiple assay endpoints where this one serves a reporter gene function. To generalize the intended target to other relatable targets, this assay endpoint is annotated to the dna binding intended target family, where the subfamily is POU domain protein.
Human liver HepG2 cells are transiently transfected with multiple reporter transcription units (MRTUs) in 6-well plates using FuGene 6 reagent (Roche; 3 ml FuGene/1 mg DNA). The MRTU constructs are regulated by a cis-regulating element (promoter). […] A major difference between the CIS and TRANS system is that in CIS activities of endogenous TFs are measured, whereas the TRANS assay evaluates changes in activities of exogenous, chimeric NR-Gal4 proteins. […] At the end of 24 hour incubation, total RNA was isolated using TriZol reagent (Invitrogen). The isolated RNA is then reverse-transcribed using oligo(dT) primer and Mo-MLV reverse transcriptase (Invitrogen) with DNAse I (Ambion) treatment for 30 min. The one-tenth of the produced cDNA was amplified by PCR using Taq DNA polymerase (Invitrogen) and two reporter sequence-specific primers. The PCR products were fluorescently labeled by primer extension with 6-arboxyfluorescein (6-FAM) 5'-labeled reporter sequence-specific primer (2 min at 95 C, 20 s at 68 C and 10 min at 72 C) and these products were digested with 5U of HpaI (New England Biolabs) for 2h at 37 C. The fragments were purified using Qiaquick PCR columns (Qiagen), analyzed on an ABI 3130xL genetic analyzer (Applied Biosystems) with peak positions identified by using a set of X-rhodamine (ROX)-labeled MapMarker1000 molecular weight standards (BioVentures). The raw capillary electrophoresis data was processed using Attagraph software (Attagene).

Row | Structure (SMILES) | outcome | AC50
1 | CC/C=C\CC/C=C/C(OCC)OCC | inactive | –
2 | CCCCCCCCCCC1CO1 (stereo not given) | inactive | –
3 | CN(C)CCCN1c2ccccc2CCc2ccc(Cl)cc21 | inactive | –
4 | CCCCCCCC#N | inactive | –
5 | Oc1ccc(Cl)cc1C1CCCC1 | – | 47.9 µM (active)
6 | OCCN(CCO)c1cccc(Cl)c1 | inactive | –
7 | CCCCn1cc[n+](C)c1 | inactive | –
8 | COC(=O)CCSCCC(=O)OC | inactive | –
9 | [O-][n+]1ccc(Cl)cc1 | inactive | –
10 | CC(=O)OC(C)(C)Cc1ccccc1 | inactive | –
11 | CCCc1c(OCCCCc2nn[nH]n2)ccc(C(C)=O)c1O | inactive | –
12 | Nc1nnc(-c2ccc([N+](=O)[O-])o2)o1 | inactive | –
13 | O=C(C1CCCCC1)N1CC(=O)N2CCc3ccccc3C2C1 (stereo not given) | inactive | –
14 | NCc1ccccc1 | inactive | –
15 | C=CN1CCCCCC1=O | inactive | –
16 | CCOC(=O)c1ccccc1 | inactive | –
17 | CC/C=C\CC1=C(C)CCC1=O | inactive | –
18 | Nc1ccc(S(=O)(=O)Nc2cnc3ccccc3n2)cc1 | inactive | –
19 | Cc1cccnc1 | inactive | –
20 | O=C1NC(=O)C2CC=CCC12 (stereo not given) | inactive | –

Row | Structure (SMILES) | outcome | AC50
21 | OCCOCCOCCOCCOCCO | inactive | –
22 | Sc1nc2ccccc2s1 | inactive | –
23 | O=C(CC(C(=O)OC1CCCCC1)S(=O)(=O)O)OC1CCCCC1 (stereo not given) | inactive | –
24 | NC(N)=Nc1nc(CSCCC(N)=NS(N)(=O)=O)cs1 | inactive | –
25 | CCOC(=O)CC(=O)OCC | inactive | –
26 | CC(=O)Nc1c(I)c(NC(C)=O)c(I)c(C(=O)O)c1I | inactive | –
27 | CC(C)CC(=O)CC(C)CC(C)C (stereo not given) | inactive | –
28 | Brc1ccc(Oc2ccc(Br)cc2)cc1 | inactive | –
29 | CC1(C)S[C@@H]2[C@H](NC(=O)[C@H](N)c3ccccc3)C(=O)N2[C@H]1C(=O)O | inactive | –
30 | COc1c2occc2cc2ccc(=O)oc12 | inactive | –
31 | Cc1ccccc1S(=O)(=O)O | inactive | –
32 | CN(C)CCC(c1ccc(Cl)cc1)c1ccccn1 (stereo not given) | inactive | –
33 | O=[N+]([O-])c1ccc2nc[nH]c2c1 | inactive | –
34 | C1=CCC=C1 | inactive | –
35 | C=C1CC[C@H]2C[C@@H]1C2(C)C | inactive | –
36 | O=C(O)/C=C\C(=O)O | inactive | –
37 | O=C(O)Cc1c[nH]c2ccccc12 | inactive | –
38 | CCCC(=O)OC/C=C(\C)CCC=C(C)C | inactive | –
39 | Cc1cc(O)cc(C)c1Cl | – | 100 µM (active)
40 | CCCN[C@H]1CCc2nc(N)sc2C1 | inactive | –
